Experimental data reported in PubChem BioAssay (Tox21).
Results filed as inconclusive are left out. Entries that show only a call come without a potency. Activity calls are given as the source filed them. Unless noted, the call rests on the fitted dose curve.

Test: cAMP Responsive Elements (CRE) small molecule agonists, cell-based qHTS assay (AID 1963590)
Settings: CRE-bla HEK293T, beta-lactamase FRET ratio, 3 h; series mostly up to 92.4 µM; activation: at the top concentration
How it was run: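 Agonist mode: compound added to CRE-bla HEK 293T cells (2,000/well, 18 h after plating) for 3 h at 37 C/5% CO2. Reporter activity detected via FRET beta-lactamase substrate, 2 h room-temperature loading.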
In the case of Cc1ccc(N)cc1Cl, the Potency is reported as “inactive”.
With Cc1ncc(CNC(=O)N(CCCl)N=O)c(N)n1 the “activation” value was -1.48% [at 42.5 µM] (inactive).
In the case of Clc1ccc(Cl)c(Cl)c1, the “activation” value is reported as -0.497% (inactive).
For CCOC(=O)CC(SP(=O)(OC)OC)C(=O)OCC (stereo not drawn), the Potency was “inactive”.
With CCCC[n+]1ccc(C)cc1 the Potency was “inactive”.
In the case of CCCCCCCCCCCCCCCCn1cc[n+](C)c1, the “activation” value is reported as -1.42% (inactive).
For COc1ccc(N)cc1, the Potency was “inactive”.
For O=C(O)c1ccc(=O)[nH]c1, the “activation” value was -1.23% [at 42.5 µM] (inactive).
For O=[N+]([O-])c1cc(Cl)c(Cl)c(Cl)c1, the “activation” value was 0.22% (inactive).
With c1ccc(NNc2ccccc2)cc1 the Potency was “inactive”.
With CCCSC(=O)Cl the “activation” value was 0.249% (inactive).
For COCCl, the Potency was “inactive”.
For CNC(=O)N(C)c1nnc(C(C)(C)C)s1, the Potency was “inactive”.
With COc1cc(N)c(Cl)cc1C(=O)NC1CN2CCC1CC2 (stereo not drawn) the “activation” value was -0.553% [at 42.5 µM] (inactive).
With CCCCCCCCCl the Potency was “inactive”.
For COc1cc(OC)nc(NC(=O)NS(=O)(=O)c2ncccc2C(=O)N(C)C)n1, the “activation” value was 0.0918% (inactive).
With NC(=S)c1c(Cl)cccc1Cl the “activation” value was -0.0273% (inactive).
In the case of NNC(N)=S, the “activation” value is reported as -2.66% (inactive).
In the case of OCCCCO, the Potency is reported as “inactive”.
With NNC(=O)c1ccccc1 the “activation” value was 1.64% (inactive).
For CCCCCCCCCCCCCCCCCC(=O)O, the Potency was “inactive”.
For O=C(NC(=O)c1c(F)cccc1F)Nc1ccc(Cl)cc1, the Potency was “inactive”.
For Nc1ccc(Cl)c(Cl)c1, the Potency was “inactive”.
With CC1C=[C-]C=C1.[C-]#[O+].[C-]#[O+].[C-]#[O+].[Mn] the Potency was “inactive”.
In the case of CCOP(=O)(OCC)SCCSCC, the Potency is reported as “inactive”.
In the case of CC(C)=C[C@@H]1[C@@H](C(=O)OCc2coc(Cc3ccccc3)c2)C1(C)C, the Potency is reported as “inactive”.
In the case of CCCCCCCCCC(CC)c1ccc(S(=O)(=O)O)cc1 (stereo not drawn), the Potency is reported as “inactive”.
With COP(=S)(OC)Oc1cc(Cl)c(Cl)cc1Cl the Potency was “inactive”.
In the case of CC(=O)C(C)(C)C, the “activation” value is reported as 0.289% (inactive).
In the case of CCOP(=O)(CN(CCO)CCO)OCC, the “activation” value is reported as 0.27% (inactive).
For COC(=O)c1ccccc1CS(=O)(=O)NC(=O)Nc1nc(OC)cc(OC)n1, the “activation” value was -0.348% (inactive).
With C1CN2CCN1CC2 the Potency was “inactive”.

Test: cAMP Responsive Elements (CRE) small molecule antagonists, cell-based qHTS assay (AID 1963591; active means well fitted inhibition curve with a large enough effect in the signal ratio in the repeat runs, not every such curve was filed as active; the % refers to the signal ratio)
Settings: CRE-bla HEK293T, beta-lactamase FRET ratio; series mostly up to 92.4 µM; activity change, negative = inhibition: at the top concentration
How it was run: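 Antagonist mode: compounds are added alongside the adenylyl cyclase activator NKH477 (0.25 uM final) to CRE-bla HEK293T cells for 3 h. LiveBLAzer FRET substrate, 2 h at room temperature, reports bla expression.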
For Cc1ccc(N)cc1Cl, the “activity change, negative = inhibition” value was -6.94% (inactive).
For Cc1ncc(CNC(=O)N(CCCl)N=O)c(N)n1, the “activity change, negative = inhibition” value was 7.01% [at 42.4 µM] (inactive).
For Clc1ccc(Cl)c(Cl)c1, the Potency was “inactive”.
With CCOC(=O)CC(SP(=O)(OC)OC)C(=O)OCC (stereo not drawn) the Potency was “inactive”.
In the case of CCCC[n+]1ccc(C)cc1, the Potency is reported as “inactive”.
For CCCCCCCCCCCCCCCCn1cc[n+](C)c1, the “activity change, negative = inhibition” value was 1.18% (inactive).
In the case of COc1ccc(N)cc1, the Potency is reported as “inactive”.
In the case of O=C(O)c1ccc(=O)[nH]c1, the “activity change, negative = inhibition” value is reported as 2.74% [at 42.4 µM] (inactive).
In the case of O=[N+]([O-])c1cc(Cl)c(Cl)c(Cl)c1, the “activity change, negative = inhibition” value is reported as -0.279% (inactive).
With c1ccc(NNc2ccccc2)cc1 the Potency was “inactive”.
With CCCSC(=O)Cl the “activity change, negative = inhibition” value was 1.15% (inactive).
With O=C1C2CC=CCC2C(=O)N1SC(Cl)(Cl)Cl (stereo not drawn) the “activity change, negative = inhibition” value was 4.41% (inactive).
For CNC(=O)N(C)c1nnc(C(C)(C)C)s1, the Potency was “inactive”.
With COc1cc(N)c(Cl)cc1C(=O)NC1CN2CCC1CC2 (stereo not drawn) the “activity change, negative = inhibition” value was -4.41% [at 42.4 µM] (inactive).
In the case of CCCCCCCCCl, the Potency is reported as “inactive”.
In the case of COc1cc(OC)nc(NC(=O)NS(=O)(=O)c2ncccc2C(=O)N(C)C)n1, the “activity change, negative = inhibition” value is reported as 11.2% (inactive).
In the case of NC(=S)c1c(Cl)cccc1Cl, the “activity change, negative = inhibition” value is reported as -1.07% (inactive).
With NNC(N)=S the “activity change, negative = inhibition” value was 0.277% (inactive).
With OCCCCO the Potency was “inactive”.
With CCCCCCCCCCCCCCCCCC(=O)O the Potency was “inactive”.
In the case of O=C(NC(=O)c1c(F)cccc1F)Nc1ccc(Cl)cc1, the Potency is reported as “inactive”.
For Nc1ccc(Cl)c(Cl)c1, the Potency was “inactive”.
For CCOP(=O)(OCC)OP(=O)(OCC)OCC, the “activity change, negative = inhibition” value was 16.1% (inactive).
In the case of CC1C=[C-]C=C1.[C-]#[O+].[C-]#[O+].[C-]#[O+].[Mn], the Potency is reported as “inactive”.
With CCOP(=O)(OCC)SCCSCC the Potency was “inactive”.
For CC(C)=C[C@@H]1[C@@H](C(=O)OCc2coc(Cc3ccccc3)c2)C1(C)C, the Potency was “inactive”.
For CC(=O)C(C)(C)C, the “activity change, negative = inhibition” value was -4.14% (inactive).
With CCOP(=O)(CN(CCO)CCO)OCC the “activity change, negative = inhibition” value was -12% (inactive).
With c1ccc(Nc2ccc3ccccc3c2)cc1 the “activity change, negative = inhibition” value was -22.5% (inactive).
In the case of COC(=O)c1ccccc1CS(=O)(=O)NC(=O)Nc1nc(OC)cc(OC)n1, the “activity change, negative = inhibition” value is reported as 7.71% (inactive).
With C1CN2CCN1CC2 the Potency was “inactive”.
